Screening results from PubChem BioAssay.
HCMV inh = blocks human cytomegalovirus replication | 4.5% of 410,000 active | HFF cells, HCMV-luciferase reporter, 72 h; stronger effect = lower value | activity change, negative = inhibition, % at 57.5 µM | AID 1259415; in the data active means activity change below about -60%; inconclusive means no clear call, values can overlap the other calls; inactive means above about -39%
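Two-dose cell screen: HFF monolayers treated with compounds and infected with luciferase-expressing HCMV at 1 PFU/cell, 72 h at 37C, then lysed for luciferase measurement.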
HCV inhibitor = HCV inhibition | Huh7.5.1 HCVcc-Cre infection, luciferase reporter, 44 h | Potency, µM (titrated, usually from 41.8 µM), inactives show at the top dose activity change, negative = inhibition, hits mostly inhibitors | 3.4% of 340,000 active | AID 651820; active means well fitted inhibition curve with a large enough effect; inconclusive means small, poorly fitted or top-dose-only effect, or another doubt; inactive means no such curve, though single readings can be large or run the other way; further: potency means the concentration at half of the fitted maximal effect
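HCVcc-Cre virus at an moi near 0.5 was added right after compound to cells cultured 4 h from seeding (1,000 cells/well). Luciferase activity was determined 44 h later, 15 min after substrate addition at RT.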
FMDV antiviral = foot and mouth disease virus antiviral activity; FMDV antiviral cell-based qHTS; Potency, µM (top dose mostly 57.9 µM), for inactives: at the highest dose activity change, negative = inhibition, actives largely listed as inhibitors; 1.2% of 410,000 active; calls by dose curve; tested in HEK293T cells; further: read-out not given here; potency means the concentration at half of the fitted maximal effect; nearly all actives have a fitted effect of over 45% in size
Lassa entry inh = inhibitors of Lassa virus binding or cell entry; Lassa virus pseudotype entry inhibition, cell reporter; Potency, µM (doses to about 37.9 µM), without a hit: at the highest dose activity change, negative = inhibition, most hits filed as inhibitors; 1.2% of 300,000 active; AID 540256; calls by dose curve; tested in HEK293 cells; further: potency means the concentration at half of the fitted maximal effect; nearly all actives have a fitted effect of over 50% in size
Marburg entry inh = inhibitors of Marburg virus binding or cell entry; Marburg virus pseudotyped entry inhibition, cell reporter; Potency, µM (top dose mostly 37.8 µM), for inactives: at the highest dose activity change, negative = inhibition, hits mostly inhibitors; 1.8% of 300,000 active; calls by dose curve; tested in HEK293 cells; further: potency means the concentration at half of the fitted maximal effect
* hit, by the source's call; ! = not active in a repeat; [ ] = remark or other dose. Only some compounds are listed: those with a hit (about 7.9% of all), similar ones and a draw of the others. On the % scale 0 is the no-effect control and ±100 the full control effect.

Results for O=C(CSc1nnc(COc2ccc(Cl)cc2)o1)N1c2ccccc2CCc2ccccc21 ?
HCMV inh: -16; HCV inhibitor: 10µM*; FMDV antiviral: 0%; Lassa entry inh: inconclusive; Marburg entry inh: inconclusive

Results for O=C(NN=C1CCCC1)c1[nH]c2ccc(Br)cc2c1-c1ccccc1 ?
HCMV inh: -91*; HCV inhibitor: -11%; FMDV antiviral: -13%; Lassa entry inh: inconclusive; Marburg entry inh: 8.9µM*

What do the screens show for `Cc1ccc(Cl)cc1NC(=O)N(C)CCO`?
HCMV inh: -13; HCV inhibitor: 5%; FMDV antiviral: -1%

Results for CC(=O)N1CCCc2cc(S(=O)(=O)N3CCC(C(=O)NCc4ccccc4)CC3)ccc21 ?
HCMV inh: 1; FMDV antiviral: -20%; Lassa entry inh: inconclusive

Results for Cc1c(C(=O)NCc2ccc3c(c2)OCCO3)sc(=O)n1Cc1cccc(C(F)(F)F)c1 ?
HCMV inh: -79*; FMDV antiviral: -20%

What do the screens show for `CC(C)C[C@@H](C(=O)NC1CCN(Cc2ccccc2)CC1)N1C(=O)N2CCc3c([nH]c4ccccc34)[C@@]2(C)C1=O`?
HCMV inh: 7; HCV inhibitor: inconclusive; FMDV antiviral: inconclusive

How did C=C(C(C)=O)C(O)/C=C/c1ccco1 (configuration not stated) do in these assays?
Marburg entry inh: 3%[14.2 µM]

What do the screens show for `CSc1nnc(C(C)(C)C)c(=O)n1N/C=C1\C(=O)CCC2=C1CCCC2`?
Marburg entry inh: 3%[46.1 µM]

How did CCOC(=O)C1CCCCN1C(=O)c1cnn(-c2nccc(-c3cc(C)sc3C)n2)c1C1CC1 (configuration not stated) do in these assays?
FMDV antiviral: 18%

How did CCc1nnc2c(Nc3ccc(Br)c(C)c3)nc3ccccc3n12 do in these assays?
HCMV inh: 19; FMDV antiviral: -1%; Lassa entry inh: -2%[46.1 µM]

Results for O=C(Nc1ccc(N2CCOCC2)nc1)c1ccc(C(F)(F)F)cc1 ?
HCMV inh: -68*; HCV inhibitor: 7.1µM*; FMDV antiviral: 8.9µM*; Lassa entry inh: inconclusive; Marburg entry inh: 9%[46.1 µM]

Results for O=C(NCC1CCN(Cc2cccc(Cl)c2)CC1)Nc1ccccc1Cl ?
HCMV inh: 11; HCV inhibitor: inconclusive; FMDV antiviral: -18%; Lassa entry inh: 26%[46.1 µM]; Marburg entry inh: inconclusive

What do the screens show for `COc1ccccc1-n1c(SCC(=O)NCc2ccc3c(c2)OCO3)nc2cc([N+](=O)[O-])ccc21`?
HCMV inh: -11; HCV inhibitor: 25µM*; FMDV antiviral: 2%; Lassa entry inh: inconclusive; Marburg entry inh: 24%

How did Nn1c(SCc2ccc(Br)cc2)nnc1-c1ccncc1 do in these assays?
HCMV inh: -63*; HCV inhibitor: -3%; FMDV antiviral: -7%

How did COc1ccccc1CCNc1ncnc2sc(C(=O)N3CCCCC3)c(C)c12 do in these assays?
FMDV antiviral: -28%

How did N/C(=N\OC(=O)c1cccc(Cl)c1)c1ccccn1 do in these assays?
HCMV inh: 9; HCV inhibitor: -5%; FMDV antiviral: -57%; Lassa entry inh: 7.9µM*; Marburg entry inh: 3.7µM*

What do the screens show for `CCN(CC)c1ccc(N=Cc2ccc([N+](=O)[O-])o2)cc1`?
HCMV inh: -9; HCV inhibitor: 13µM*; FMDV antiviral: -9%; Lassa entry inh: inconclusive; Marburg entry inh: inconclusive

How did O=C(c1ccc2c(c1)OCO2)N1C[C@@H]2[C@H](c3ccccc31)[C@H](CO)N2CC1CCCC1 do in these assays?
HCMV inh: -27

How did CCCCCC(=O)N1C[C@@H](n2cc(C3CC3)nn2)[C@H](O)C[C@H]1c1ccccc1 do in these assays?
Lassa entry inh: 13%[46.1 µM]

How did CCNc1ccc(Br)cc(C(=O)/C=C/c2ccc3c(c2)OCO3)c1=O do in these assays?
HCMV inh: 37; HCV inhibitor: 11%; FMDV antiviral: inconclusive; Lassa entry inh: -26%; Marburg entry inh: -2%

How did COc1ccc([N+](=O)[O-])cc1NCc1c(F)cccc1F do in these assays?
HCMV inh: 4; FMDV antiviral: -2%

How did Cc1cccc(N2CCN(C(=O)CNC(=O)Cc3ccccc3)CC2)c1C do in these assays?
HCMV inh: -19; HCV inhibitor: inconclusive; FMDV antiviral: -15%

Results for Cc1ccc2[nH]c(O)c(N=Nc3ccc(S(N)(=O)=O)cc3)c2c1 ?
Lassa entry inh: 4µM*

Results for N[C@H](Cc1ccc(N(CCCl)CCCl)cc1)C(=O)O ?
Marburg entry inh: 5.8µM*

How did COc1cc(SSc2cc(OC)cc([N+](=O)[O-])c2N)c(N)c([N+](=O)[O-])c1 do in these assays?
HCMV inh: -98*; HCV inhibitor: -13%; FMDV antiviral: inconclusive

What do the screens show for `CN1CCC(NC(=O)c2cc(-c3cccc(Br)c3)nc3ccccc23)CC1`?
HCMV inh: -30; HCV inhibitor: 11µM*; FMDV antiviral: -5%; Lassa entry inh: inconclusive; Marburg entry inh: 10µM*

What do the screens show for `CN(C)S(=O)(=O)c1cccc(C(=O)Nc2cc(Cl)cc(Cl)c2)c1`?
HCMV inh: -8; HCV inhibitor: 11µM*; FMDV antiviral: -6%; Lassa entry inh: inconclusive; Marburg entry inh: -4%

Results for COc1ccc(/C=N/NC(=O)c2cc(-c3ccccc3)nc3ccccc23)cc1O ?
HCMV inh: -15; HCV inhibitor: -13%; FMDV antiviral: -13%; Lassa entry inh: -23%[46.1 µM]; Marburg entry inh: 13µM*

Results for OC(CNCc1ccccc1)c1ccccc1 (configuration not stated) ?
HCMV inh: 2; HCV inhibitor: -19%; FMDV antiviral: -3%; Lassa entry inh: inconclusive; Marburg entry inh: -26%

Results for CNc1nc(-c2ccc3c(c2)CCN3C(=O)c2cccc(F)c2)cs1 ?
HCMV inh: -10; HCV inhibitor: 11µM*; FMDV antiviral: -22%

What do the screens show for `COc1cccc(CN2CCC3(CCC(CNC(=O)c4ccco4)O3)CC2)c1OC` (configuration not stated)?
FMDV antiviral: -5%

How did CCOC(=O)[C@@]1([C@@H](NC(=O)OC)c2cccc(C)c2)CCCC1=O do in these assays?
Marburg entry inh: 26%[14.2 µM]
